Rows were chosen to be rich in hits. Some 6.7% of all compounds tested hit in one or more screens of this group.
Pf Dd2 inh – blocks growth of Plasmodium falciparum Dd2 parasites | P. falciparum Dd2 growth, SYBR Green, 72 h; hits give low values | activity change, % at 10 µM | actives 2.3% (n = 94,000) | AID 1159554; in the data active = activity change below about -80%
C diff growth – blocks growth of Clostridium difficile. Clostridium difficile clinical isolate growth, OD600, 24 h; hits give low values. growth activity, negative = inhibition, % at 16 µg/mL (by protocol). actives 0.25% (n = 86,000). AID 1259249;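 active = mean growth activity at or below -80% and every replicate also at or below -80%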
Tcruzi prolif – blocks T. cruzi growth in NIH3T3 culture | T. cruzi beta-gal in NIH3T3, GalScreen luminescence, 90 h | inhibition, % at 8.34 µM | actives 5.9% (n = 77,000) | AID 624255;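 active = mean inhibition above about 93%, with at least 55% of replicates each passing it, limit read from the data, passing the limit was not always enough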
Of the large screens only hits and unclear results are named; the others gave an inactive call.

C[C@@H]1CN([C@H](C)CO)C(=O)c2cccc(NC(=O)Nc3ccc(C(F)(F)F)cc3)c2O[C@@H]1CN(C)C(=O)Nc1cccc2ccccc12	none
Cc1ccccc1NC(=O)C[C@H]1CC[C@H]2[C@@H](COc3ccc(NC(=O)NC(C)C)cc3C(=O)N2C)O1	none (no result: Tcruzi prolif)
C[C@@H]1CCCCO[C@@H](CN(C)S(=O)(=O)c2ccc(Cl)cc2)[C@@H](C)CN([C@H](C)CO)C(=O)c2cc(NC(=O)Nc3ccc(C(F)(F)F)cc3)ccc2O1	Pf Dd2 inh -86
COc1ccc(-c2ccc3c(c2)O[C@H](CN(C)Cc2cccnc2)[C@@H](C)CN([C@H](C)CO)S3(=O)=O)cc1	none (no result: Tcruzi prolif)
N#C[C@@H]1[C@@H](c2ccc(C#Cc3ccc(F)cc3)cc2)[C@H](CO)N1C(=O)C1CCCC1	Pf Dd2 inh -86
O=C(O)C[C@H]1C[C@@H]2c3cc(NC(=O)Nc4ccccc4F)ccc3O[C@@H]2[C@H](CO)O1	none (no result: Tcruzi prolif)
C/C=C/c1ccc([C@H]2[C@@H](CO)N(CC3CCCC3)[C@@H]2CNC(=O)NC(C)C)cc1	Pf Dd2 inh -94 (no result: Tcruzi prolif)
Cc1noc(C)c1S(=O)(=O)Nc1ccc2c(c1)C(=O)N([C@H](C)CO)C[C@H](C)[C@@H](CN(C)C(=O)Nc1ccccc1)OCCCC[C@H](C)O2	none
O=C(Nc1ccc2c(c1)[C@H]1C[C@H](CC(=O)N3CCOCC3)O[C@H](CO)[C@H]1O2)C1CCOCC1	none (no result: C diff growth)
Cc1ccc(-c2ccc3c(c2)O[C@@H](CN(C)Cc2ccc(F)cc2)[C@@H](C)CN([C@H](C)CO)S3(=O)=O)cc1	none
C/C=C/c1ccc([C@H]2[C@H](CO)N(c3nc(CC)cs3)[C@H]2CNC(C)C)cc1	Pf Dd2 inh -81
COc1ccc(NC(=O)N(C)C[C@H]2Oc3ncc(-c4cccnc4)cc3C(=O)N([C@H](C)CO)C[C@@H]2C)cc1	Pf Dd2 inh -82.9
C[C@H]1CCCCO[C@@H](CN(C)C)[C@@H](C)CN([C@@H](C)CO)C(=O)c2cc(NS(=O)(=O)c3cccs3)ccc2O1	none
Cc1noc(C)c1S(=O)(=O)Nc1ccc2c(c1)C(=O)N([C@@H](C)CO)C[C@H](C)[C@H](CN(C)Cc1ccc(Cl)c(Cl)c1)O2	none
Cc1noc(C)c1NC(=O)N[C@@H]1CC[C@@H](CC(=O)N2CCCCC2)O[C@H]1CO	none
Cn1cnc(S(=O)(=O)N2CCCCN3[C@@H](CO)[C@H](c4ccc(C#CC5CC5)cc4)[C@@H]3C2)c1	none
CCC(=O)Nc1ccc2c(c1)OC[C@H](C)N(Cc1ccccn1)C[C@H](C)[C@H](OC)CN(C)C2=O	Pf Dd2 inh -84 (no result: C diff growth)
COc1cccc(C#Cc2ccc([C@@H]3[C@@H](C#N)N(C(=O)C4CC4)[C@H]3CO)cc2)c1	none
C[C@H]1CN([C@@H](C)CO)C(=O)c2cc(/C=C/c3ccccc3)cnc2O[C@@H]1CN(C)C	none (no result: Tcruzi prolif)
CCS(=O)(=O)Nc1ccc2c(c1)C(=O)N(C)[C@@H]1CC[C@@H](CC(=O)N[C@H]3CCN(Cc4ccccc4)C3)O[C@@H]1CO2	none (no result: Pf Dd2 inh, C diff growth)
C[C@H]1CN([C@@H](C)CO)C(=O)c2cc(NS(=O)(=O)c3ccc(F)cc3)ccc2O[C@@H]1CN(C)Cc1ccc(Oc2ccccc2)cc1	none
C[C@@H]1CN([C@H](C)CO)C(=O)CCCn2cc(nn2)CO[C@@H]1CN(C)C(=O)C1CCCCC1	none
CC(C)CC#Cc1ccc2c(c1)O[C@@H](CN(C)C(=O)Cc1ccncc1)[C@H](C)CN([C@H](C)CO)S2(=O)=O	none
Cc1ccc(S(=O)(=O)Nc2ccc3c(c2)CC(=O)N([C@H](C)CO)C[C@@H](C)[C@@H](CN(C)Cc2ccc(C(=O)Nc4ccccc4N)cc2)O3)cc1	Pf Dd2 inh -86
COc1ccc(NC(=O)Nc2ccc3c(c2)C(=O)N([C@@H](C)CO)C[C@H](C)[C@H](CN(C)S(=O)(=O)c2ccc(OC)cc2)OCCCC[C@@H](C)O3)cc1	Pf Dd2 inh -88
CC(C)NC(=O)N(C)C[C@H]1OCCCC[C@H](C)Oc2ccc(NS(=O)(=O)c3cn(C)cn3)cc2C(=O)N([C@H](C)CO)C[C@@H]1C	none
C[C@@H]1CCCCO[C@H](CN(C)S(=O)(=O)c2ccc(Cl)cc2)[C@@H](C)CN([C@@H](C)CO)C(=O)c2cc(NC(=O)Nc3ccc(F)cc3)ccc2O1	none
COc1ccc(-c2ccccc2[C@@H]2[C@@H](C#N)N(C(=O)NC3CCCCC3)[C@H]2CO)cc1	none (no result: Tcruzi prolif)
C[C@@H]1CN([C@@H](C)CO)C(=O)c2cc(NC(=O)Nc3ccc(F)cc3)ccc2O[C@@H](C)CCCCO[C@@H]1CN(C)S(=O)(=O)c1ccc(F)cc1	Pf Dd2 inh inconclusive
C/C=C/c1ccc([C@H]2[C@@H](CO)N(CC3CCCCC3)[C@@H]2CNC(C)C)cc1	Pf Dd2 inh -94 (no result: Tcruzi prolif)
CC(=O)N1CCCCN2[C@H](CO)[C@H](c3ccc(-c4ccccc4)cc3)[C@H]2C1	none
COc1ccc(NC(=O)N(C)C[C@@H]2Oc3ccc(NS(=O)(=O)c4ccc(F)cc4)cc3CC(=O)N([C@H](C)CO)C[C@H]2C)cc1	none
COc1cccc(S(=O)(=O)N2CC[C@H]3[C@@H](CO)N(C)c4ccc(C#Cc5ccc(F)cc5)cc4[C@H]32)c1	C diff growth -99
CC(C)C(=O)Nc1ccc2c(c1)C(=O)N(C)[C@H]1CC[C@H](CC(=O)Nc3cccc(F)c3)O[C@@H]1CO2	none
C/C=C/c1ccc([C@H]2[C@@H](CO)N(CC3CCCC3)C23CN(C(=O)CC2CC2)C3)cc1	Pf Dd2 inh -87 (no result: Tcruzi prolif)
COc1cccc(C#Cc2cnc3c(c2)C(=O)N([C@H](C)CO)C[C@H](C)[C@H](CN(C)C(=O)C2CCCCC2)O3)c1	Pf Dd2 inh -86 (no result: Tcruzi prolif)
C[C@H]1CN([C@@H](C)CO)C(=O)c2cccc(NC(=O)Nc3ccc4c(c3)OCO4)c2O[C@H]1CN(C)C(=O)Nc1ccc2c(c1)OCO2	none
COc1ccc2c3c([nH]c2c1)[C@H](CO)N(Cc1ccccc1Cl)CC31CN(C(C)=O)C1	Pf Dd2 inh -90 (no result: Tcruzi prolif)
CS(=O)(=O)Nc1ccc2c(c1)[C@H]1C[C@H](CC(=O)NCc3cccnc3)O[C@@H](CO)[C@H]1O2	none (no result: Tcruzi prolif)
C[C@H](CO)N1C[C@H](C)[C@@H](CN(C)S(=O)(=O)c2ccccc2)Oc2ccc(NC(=O)C3CC3)cc2CC1=O	none
O=C(C[C@H]1CC[C@@H]2[C@H](COC[C@@H](O)CN2Cc2cccc(-c3ccncc3)c2)O1)N1CCN(c2ccccc2)CC1	none
CO[C@H]1CN(C)C(=O)c2ccc(NC(=O)c3ccc4c(c3)OCO4)cc2OC[C@@H](C)N(CC2CC2)C[C@H]1C	none (no result: C diff growth, Tcruzi prolif)
COc1ccc(S(=O)(=O)N(C)C[C@H]2OCCCC[C@@H](C)Oc3ccc(NC(=O)Nc4cccc5ccccc45)cc3C(=O)N([C@H](C)CO)C[C@H]2C)cc1	Pf Dd2 inh -82
CCCC#Cc1ccc([C@H]2[C@@H](CO)N(C(=O)C3CCCCC3)[C@H]2C#N)cc1	Pf Dd2 inh -86

Bioassay records deposited in PubChem by Broad Institute.
